# According to the supplement of paper PMC7156485:
# ± gives the standard deviation of the averaged measurements.
# Tested on: HCC1569
# Experiment: cell number relative to DMSO (% of DMSO); higher = more cells (less growth inhibition / toxicity)
# Details: concentration: 10 µM; 24 h
# Procedure, shortened: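 H1.0 nuclear intensity or cell number is expressed as percent of the plate control, with the median of replicates taken. HCC1569 and TDF cells were treated with compounds at 10 µM for 24 h at 37 °C, in triplicate, then fixed and immunostained for H1.0 with DAPI as a nuclear stain. HCC1569 values were smoothed to correct for positional effects.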
# 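Note: TDF denotes transformed human dermal fibroblasts of mesenchymal origin.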
row,Compound,cell number
1,CCS(=O)(=O)CCn1c([N+](=O)[O-])cnc1C [Tinidazole],107
2,CCCC1OC2CC3C4CCC5=CC(=O)C=CC5(C)C4C(O)CC3(C)C2(C(=O)CO)O1 (centres undefined) [Budesonide],97.2
3,NC(=O)c1cccc(-c2cc(Nc3ccc(OC(F)(F)F)cc3)ncn2)c1 [Bcr-abl Inhibitor],89.5
4,CCOC(=O)c1c(C)[nH]c(C=C2C(=O)Nc3ccccc32)c1C [VEGF Receptor 2 Kinase Inhibitor I],100
5,"O=c1ccc2ccc(O)c(O)c2o1 [7,8-dihydroxy-2H-chromen-2-one]",99.2
6,CN1CCN(C2=Nc3ccccc3Oc3ccc(Cl)cc32)CC1.O=C(O)CCC(=O)O [Loxapine succinate],101
7,CC(C)NCC(O)COc1ccc(CC(N)=O)cc1 (stereo not drawn) [R(+)-Atenolol],98.9
8,CN(C)CCC(c1ccc(Br)cc1)c1ccccn1.O=C(O)C=CC(=O)O (racemic),101
9,N=C(N)c1ccc(OCCCCCOc2ccc(C(=N)N)cc2)cc1 [Pentamidine],101
10,O=C(O)CCCC=CCC1C(O)CC(O)C1C=CC(O)COc1cccc(Cl)c1.[Na] (centres undefined),99.8
11,"O=C(OC12CC3CC(CC(C3)C1)C2)c1ccc(NCc2cc(O)ccc2O)cc1 [1-adamantyl 4-[(2,5-dihydroxybenzyl)amino]benzoate]",8.48
12,CON=C(C(=O)NC1C(=O)N2C(C(=O)[O-])=C(CSc3nc(=O)c([O-])nn3C)CSC12)c1csc(N)n1.[Na+].[Na+] (centres undefined) [Ceftriaxone sodium],101
13,CC(=O)OC12COC1CC(O)C1(C)C(=O)C(O)C3=C(C)C(OC(=O)C(O)C(NC(=O)OC(C)(C)C)c4ccccc4)CC(O)(C(OC(=O)c4ccccc4)C21)C3(C)C (centres undefined) [Docetaxil],61.6
14,CCCCCCCCCCCCCCCCCCCCC(=O)O [Heneicosanoic acid],102
15,CCCCCCCCCC(=O)O [Decanoic acid],105
16,Cc1cnc(Nc2ccc(OCCN3CCCC3)cc2)nc1Nc1cccc(S(=O)(=O)NC(C)(C)C)c1,67.1
17,COc1ccc(Cl)cc1NC(=O)Nc1cc(C)nc2ccccc12 [IGF-1R Inhibitor II],103

row,Compound,cell number
1,Cc1cc2c(s1)=Nc1ccccc1NC=2N1CCN(C)CC1 [Olanzapine],106
2,CCOC(=O)c1cnc2c(cnn2CC)c1NN=C(C)C.Cl [Etazolate hydrochloride],107
3,CCN(CC)CCOCCOC(=O)C1(c2ccccc2)CCCC1.O=C(O)CC(O)(CC(=O)O)C(=O)O [Carbetapentane citrate],86.4
4,CC(=O)NCCOC(=O)[C@H](Oc1cccc(C(F)(F)F)c1)c1ccc(Cl)cc1,104
5,OCC1OC(n2cnc3c(NC4CCCCC4)ncnc32)C(O)C1O (centres undefined) [N6-Cyclohexyladenosine],100
6,C[Se]CCC(N)C(=O)O (centres undefined) [Selenomethionine],100
7,CN(C)CCC(c1ccc(Cl)cc1)c1ccccn1 (centres undefined) [Chlorpheniramine],100
8,COc1cc(O)c2c(=O)c(O)c(-c3ccc(O)c(O)c3)oc2c1 [Rhamnetine],91.7
9,CS(=O)(=O)c1ccc(C(O)C(COC(=O)CN)NC(=O)C(Cl)Cl)cc1 (centres undefined) [Thiamphenicol glycinate],105
10,FC(F)(F)c1ccc(CNc2ccc(Cc3c[nH]c4ncccc34)cn2)cc1,75.5
11,C1CNCCN1.COc1cc(C(O)CO)ccc1O.COc1cc(C(O)CO)ccc1O (centres undefined) [MHPG piperazine],100
12,"CCCCCC=CCC=CCC=CCC=CCCCCCC(=O)O [7(Z), 10(Z), 13(Z), 16(Z)-Ocosatetraenoic Acid]",100
13,COc1cc(-c2ccc(=O)[nH]n2)ccc1OC(F)F [Zardaverine],106 ± 5.7
14,CC(C)Cc1ccc(C(C)C(=O)NO)cc1 (centres undefined) [Ibuproxam],103
15,NCCCS(=O)(=O)[O-].[Na+] [3-Amino-1-propanesulfonic acid sodium],94.4
16,CC(=O)Nc1nnc(S(N)(=O)=O)s1 [Acetazolamide],104
17,CCCCCCCCCCCCCCCCOCC(CO)OC(C)=O (centres undefined) [1-Hexadecyl-2-O-acetyl-glycerol],106
